# Reference: PubChem BioAssay (NCI)
# About 83,000 compounds went through this panel and 20% of them were active in at least one assay; those are over-represented in the sample as a whole.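 Note: values are percent growth. 100 is the growth of untreated cells, values between 100 and 0 indicate rising inhibition; between -100 and 0 indicates cell death.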 Unmarked numbers belong to inactive results. The source made the active and inactive calls. Rule for the calls: active = growth percent below 10; inactive = the rest.
# System: HL-60(TB) leukemia
# Assay: NCI-60 one-dose screen, 48 h (100 = growth as untreated, 0 = no growth, -100 = all killed)
# Details: 10 µM unless noted
row,SMILES,growth
1,COc1ccc(-c2nn(-c3ccc(S(C)(=O)=O)cc3)cc2/C=N/O)cc1,103%
2,Cn1cc(-c2nnc(N)nc2-c2c[nH]c3ccc(F)cc23)c2cc(Br)ccc21,-20.7% (active)
3,Oc1ccc(CSc2nnc(-c3ccc(Oc4ccccc4)cc3)o2)c2cccnc12,19.1%
4,N/C(=N\c1nc2c(Cl)cccc2s1)C(Cl)(Cl)Cl,25.5%
5,COc1cc(-c2nn(C(C)(C)C)cc2-c2ccnc(NCCCNS(=O)(=O)c3ccccc3)n2)ccc1Cl,103%
6,C#C[C@]1(O)CC[C@H]2[C@@H]3CC=C4c5sc(-c6cccc(O)c6)nc5CC[C@]4(C)[C@H]3CC[C@@]21C,-30.7% (active)
7,COc1ccc(/C=N/NC2=NC3C(S2)N(C)C(=O)N3C)cc1 (stereo unspecified),-28.8% (active)
8,COc1ccc(-c2oc3cc(O)cc(O)c3c(=O)c2OC)cc1O,-6.5% (active)
9,Nc1ncc(-c2ccc3ncnc(NCc4ccccc4)c3c2)cn1,44.1%
10,C/C(=C(/C)C1CC1CCN(C(=O)c1ccccn1)S(=O)(=O)c1ccc(C)cc1)C1CCCCC1 (stereo unspecified),97.4%
11,C#C[C@]1(O)CC[C@H]2[C@@H]3CC=C4c5sc(NCc6ccccc6)nc5CC[C@]4(C)[C@H]3CC[C@@]21C,24%
12,COc1ccc(-n2c(/C=C3\C(=O)Nc4ccccc43)ccc2CO)cc1,92.7%
13,CS(=O)(=O)c1ccc(-c2nn(-c3ccccc3)cc2/C=C/C(=O)c2ccc(Br)cc2)cc1,51.9%
14,Cc1ccc(-c2cc(-c3ccc(N(C)C)cc3)n3c(n2)nc2ccccc23)cc1,67.1%
15,COc1ccc(Cn2cc3c(c2-c2cc(OC)c(OC)c(OC)c2)CCCc2cnoc2-3)cc1,-5.47% (active)
16,Cc1nn(-c2ccccc2)c2ncnc(N/N=C/c3ccccc3O)c12,-7.88% (active)
